PfHsp40 yeast: restores yeast growth despite PfHsp40 toxicity; S. cerevisiae expressing PfHsp40, growth rescue, ATP luminescence; growth rescue, % at 12.5 µM; 340,000 tested, 0.68% active; in the data active = growth rescue above about 28%, passing the limit was not always enough;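 also: yeast W303a lacking pdr1 and pdr3 grown in galactose medium; growth measured after three days at 30 °C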
SSB-PriA inh: inhibitors of Klebsiella pneumoniae PriA binding to SSB C-terminal tail; AlphaScreen SSBct-PriA binding, biotinylated peptide; 430,000 tested, 0.6% active; AID 1272365; inhibition, % at 33 µM; in the data active = inhibition mostly above about 37%, no sharp cut-off; inactive = mostly below about 20%;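 also: plate controls were negative control peptide for no effect and reference peptide for full effect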
PrP UTR inh: inhibition of PrP 5' UTR reporter expression | cell-based PrP 5' UTR mRNA reporter, plate reader | inhibition, % (concentration not given with the values) | 340,000 tested, 0.35% active; in the data active = inhibition above about 52%; also: 0 = median of the neutral control wells
Vc quorum ag: induces V. cholerae light production without autoinducers; V. cholerae BH1578 lux reporter, luminescence, 6 h; activation, % at 18.7 µM; 350,000 tested, 0.16% active; in the data active = activation mostly above about 9.7%, no sharp cut-off
3CLpro inhibitor: SARS-CoV 3CLpro protease inhibition; P0C6X7; recombinant SARS-CoV 3CLpro, quenched FRET peptide cleavage; inhibition, % at 6 µM; 290,000 tested, 0.14% active; in the data active = inhibition above about 12%
PrPC TRFRET: inhibitors of human cell surface prion protein PrPC | P04156 | TR-FRET read-out | inhibition, % at 13.8 µM | 370,000 tested, 0.43% active; in the data active = inhibition above about 24%; also: 0% = median of the test wells and 100% = reference compound wells
Starred values were filed as active, the others as inactive; i = inactive; ? = inconclusive; / = no result given; + = active, no number. The list is not random: actives were taken first. Their share in the collection is about 1.6%.

SMILES	PfHsp40 yeast	SSB-PriA inh	PrP UTR inh	Vc quorum ag	3CLpro inhibitor	PrPC TRFRET
COCCN1CCCc2ccc(NS(=O)(=O)c3ccc(OC)cc3)cc21	/	26	/	/	/	/
COc1cccc(-n2ccnc2SCC(=O)Nc2cc(OC)ccc2OC)c1	1	46*	12	i	-3	4
CN(Cc1ccccc1)C(=O)c1ccccc1C(=O)OCC(=O)N(Cc1ccccc1)C(C)(C)C	2	0	/	0	/	-13
CCOC(=O)C1CCN(c2ccc(S(=O)(=O)C(F)(F)F)cc2[N+](=O)[O-])CC1	/	35*	/	/	/	/
COc1ccc(OC)c(/C=N/n2c(-c3n[nH]c4c3CCC4)n[nH]c2=S)c1	-1	/	-12	-1	3	-5
COc1ccc(Sc2nc(-c3ccccn3)ncc2OC)cc1	?	-4	2	1	3	7
O=C(CN1CC[n+]2c(-c3cccs3)csc21)c1ccc(-c2ccccc2)cc1	401*	5	-3	-1	4	3
COc1ccc(/C=N/Nc2cc(C)nc(-n3nc(C)cc3C)n2)cc1	272*	/	-18	0	-3	2
CCc1cccc(C)c1NC(=S)NCc1ccc2c(c1)cc(C)n2C	1	53*	-27	0	-3	10
COc1ccc(NC(=O)C(c2cc3c(cc2[N+](=O)[O-])OCO3)N(C)c2ccccc2)cc1 (configuration not stated)	4	39*	-11	0	8	-2
N#CCC(=O)NCC1(c2ccccc2)CCCC1	1	5	-9	25*	-1	-2
Cc1cc(C)c2nc(NNC(=O)c3ccc(S(=O)(=O)N4CCCC(C)C4)cc3)sc2c1 (configuration not stated)	97*	0	7	i	2	-1
O=C(Nc1ccc(Br)c(C(F)(F)F)c1)c1ccccc1	644*	-47	-47	3	4	12
CCc1ccc(S(=O)(=O)/N=C2/C=C(Sc3ncn[nH]3)C(=O)c3ccccc32)cc1	179*	/	-18	0	7	/
CCCN1CCCc2cc(CCNS(=O)(=O)c3ccc(CC)s3)ccc21	/	60*	/	/	/	/
CC1CCC(C(=O)NC(C(=O)NCCN2CCC(C)CC2)C(C)C)CC1 (configuration not stated)	46*	-6	-15	0	0	-1
Cc1ccc(OCc2nc3ccccc3n2C(C(=O)NC(C)(C)C)c2ccccc2)cc1 (configuration not stated)	/	/	/	/	/	9
COc1cccc(C(=O)Nc2nc(-c3ccccc3)c(-c3ccccc3)o2)c1	4	17	-14	0	0	1
Fc1ccc(-c2csc3ncnc(Sc4ccc(Cl)cc4)c23)cc1	/	-8	/	/	/	/
CN(C)NC(=S)Nc1ccc2nc(-c3ccccn3)c(-c3ccccn3)nc2c1	-2	79*	-12	-2	2	-12
CCCN1CCCc2cc(CCNC(=O)c3ccccc3OCC)ccc21	/	74*	/	/	/	/
N#Cc1ccc(-c2nc3cc(Cl)ccc3c(=O)n2O)cc1	136*	-5	8	i	2	-4
CC1=CC2=NC(=O)/C(=C\c3cccn3CCOc3cccc(C)c3)C(=N)N2O1	44*	4	-17	0	0	2
CNc1cc(N2CCCCCC2)ccc1[N+](=O)[O-]	4	27	-124	i	5	-21
CCc1cccc2sc(N(CCCn3ccnc3)C(=O)c3cccc(OC)c3OC)nc12	/	42*	/	/	/	/
SMILES	PfHsp40 yeast	SSB-PriA inh	PrP UTR inh	Vc quorum ag	3CLpro inhibitor	PrPC TRFRET
Cc1ccc(NC(=S)NNC(=O)c2ccc(N3CCOCC3)c([N+](=O)[O-])c2)cc1Cl	14	38*	-27	0	2	-8
c1ccc(-c2c(-c3ccccc3)n(Cc3ccco3)c3ncnc(NCCCn4ccnc4)c23)cc1	148*	52*	6	-1	0	-10
COC(=O)c1ccc(NC(=O)c2ccc(S(=O)(=O)NC3CC3)o2)cc1	/	-11	/	/	/	/
COc1ccccc1C(=O)Nc1ccc(I)cc1C	/	-49	/	/	/	/
Cc1ccc(Nc2c([N+](=O)[O-])cc(C(=O)N3CC(=O)Nc4ccccc43)cc2[N+](=O)[O-])c(C)c1	0	43*	-19	1	6	-9
COc1ccc(Cl)cc1S(=O)(=O)Nc1ccncc1	-1	-12	-25	-1	1	6
Cc1ccc(OCC(=O)NC(=S)Nc2ccc(S(=O)(=O)Nc3cc(C)on3)cc2)c(Br)c1	73*	-1	-24	/	9	4
O=C(NCc1ccccc1)C(=O)NCC1OCCN1S(=O)(=O)c1ccc2c(c1)OCCO2 (configuration not stated)	1	-3	40	0	0	-6
CC1=C(C)/C(=N\OS(=O)(=O)c2ccccc2)C=CC1=O	637*	/	-16	i	-3	/
Cc1ccc(-n2nnc3c(N4CCN(S(=O)(=O)c5cccs5)CC4)ncnc32)cc1	/	-7	/	/	/	/
Cc1ccccc1-n1c(C)cc(/C=C(\C#N)C(=O)NCC2CCCO2)c1C (configuration not stated)	30*	-15	6	-1	-1	2
CC(=O)c1c(C)[nH]c(C(=O)NCc2ccccc2)c1C	0	2	-17	i	2	5
COc1cc(CNc2ccc3[nH]c(=O)[nH]c3c2)ccc1OCc1ccc(F)cc1Cl	0	16	-4	-15	1	-3
CCN(CC)CCN(C(=O)c1ccc(S(=O)(=O)N2CCCc3ccccc32)cc1)c1nc2c(F)cccc2s1	/	14	/	/	/	/
O=c1cc2c(nn1Cc1ccc(Cl)cc1)-c1ccccc1CC2	5	-21	-1	i	8	7
COc1cccc(Oc2cncnc2-c2ccc(OC)cc2O)c1	56*	-25	-5	0	-3	9
O=C(O)c1ccc(=O)[nH]n1	/	41*	/	/	/	/
CCN(Cc1ccccc1)c1ccc(/C=N/N2CCOCC2)cc1	0	/	-16	-2	-4	3
COc1cc(/C=C2\SC(=S)N(NS(=O)(=O)c3ccccc3)C2=O)cc(OC)c1OC	41*	3	-17	-3	6	-12
O=c1c2ccccc2oc2nc(-c3ccccc3F)n(Cc3ccccc3)c(=O)c12	/	5	/	/	/	/
COc1cc(OC)c(NC(=O)CCCCCn2nnc3ccccc3c2=O)cc1Cl	/	0	/	/	/	/
CCCNC(=O)c1ccc2snnc2c1	0	4	-13	0	-3	2
COc1ccc2c(c1)OC[C@H]1[C@H]2N2C(=O)c3cc(Cl)ccc3NC(=O)[C@@]2(C)[C@H]1c1ccccc1	?	9	-20	0	/	/
Cc1ccc(S(=O)(=O)CCC(=O)Nc2nc(-c3ccccn3)cs2)cc1	1	-1	-6	1	/	1
CC(=NN1CCN(c2ccc(Cl)cc2)CC1)c1cccc([N+](=O)[O-])c1	/	-2	/	/	/	/
SMILES	PfHsp40 yeast	SSB-PriA inh	PrP UTR inh	Vc quorum ag	3CLpro inhibitor	PrPC TRFRET
CCN1/C(=C\C=C\c2sc3ccccc3[n+]2CC)Sc2ccccc21	/	56*	/	/	/	/
O=c1c2cc(-c3ccccc3)sc2nc2n1N=C(c1ccccc1)CS2	-1	4	-176	-1	-8	-3
CCCN1CCCc2cc(CCNC(=O)COc3ccc(OC)cc3)ccc21	/	74*	/	/	/	/
Cc1ccc(C)c2sc(NC(=O)CN3C(=O)CCC3=O)nc12	-2	1	-20	0	5	-1
COc1cccc2c(=O)n(CC(=O)Nc3ccc(F)cc3)ccc12	3	104*	-8	0	-2	2
Cc1ccc2[nH]c3c(c2c1)CN(C(=O)CN1CCN(c2cccc(C)c2C)CC1)CC3	-1	-12	-16	i	4	-12
CN1/C(=C/C(=S)NC(=O)C2(C)CC2(Cl)Cl)C(C)(C)c2ccccc21 (configuration not stated)	1	71*	-6	i	3	18
Cc1cc2nc(N(Cc3cccnc3)C(=O)c3ccc(C#N)cc3)sc2cc1C	/	5	/	/	/	/
CC(C)(C)c1ccc(-c2noc(CCC(=O)N3CCOCC3)n2)cc1	0	-5	-14	-1	0	4
